LAP4 TOR yeast = modulators of LAP4-GFP expression in yeast, primary screen, S. cerevisiae, multiplex flow cytometry, MLPCN library. 3 h; median GFP as percent of DMSO wells. GFP response vs DMSO, % at 10 µM. 0.34% of 320,000 active. AID 2023, 2009;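 active means GFP response vs DMSO above a set limit, about the screen mean plus 3 SD, cut at about 150% in these data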
MEP2-GFP yeast = modulators of MEP2-GFP levels in yeast, primary screen, S. cerevisiae, multiplex flow cytometry, MLPCN library | AID 2016, 2009 | 0.51% of 330,000 active | S. cerevisiae MEP2-GFP strain, 3 h; 100% = DMSO control level | GFP response vs DMSO, % at 10 µM;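 active means GFP response versus DMSO above a set limit, roughly screen mean plus 3 SD, cut at about 180% in these data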;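 further: median GFP fluorescence of the barcode-gated MEP2-GFP cells per well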
AGP1 TOR yeast = modulators of AGP1-GFP expression in yeast TOR pathway, primary screen, cell-based, multiplex flow cytometry, S. cerevisiae, MLPCN library. 3 h; GFP as percent of DMSO wells. GFP response vs DMSO, % at 10 µM. 0.02% of 320,000 active. AID 2066, 2009;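 active means GFP response relative to DMSO above a set limit, near screen average plus 3 SD, cut at about 150% in these data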;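 further: median GFP channel fluorescence of the gated AGP1 strain per well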
RPL19A TOR yeast = RPL19A-GFP expression modulators in yeast, primary screen, cell-based, S. cerevisiae, multiplex flow cytometry, MLPCN. S. cerevisiae RPL19A-GFP strain, 3 h; hits give low values. percent response vs DMSO, % at 10 µM. 0.3% of 330,000 active;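 active means percent response vs DMSO below 50%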;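 further: median channel GFP fluorescence of the barcoded RPL19A-GFP strain; ratio of sample median GFP to plate DMSO average so 100% = DMSO; lower means less RPL19A-GFP as with rapamycin TOR inhibition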
VLA-4 inh = inhibition in human VLA-4 binding assay, primary screen, VLA-4 allosteric modulator project, MLPCN library, flow cytometry, VLA-4 expressing cells | inhibition, % (about 7 µM as worked out from the volumes in the protocol) | 0.2% of 330,000 active | ligand binding flow cytometry; in the data active means inhibition above about 50%
Target sequence (P13612 whole entry, looked up): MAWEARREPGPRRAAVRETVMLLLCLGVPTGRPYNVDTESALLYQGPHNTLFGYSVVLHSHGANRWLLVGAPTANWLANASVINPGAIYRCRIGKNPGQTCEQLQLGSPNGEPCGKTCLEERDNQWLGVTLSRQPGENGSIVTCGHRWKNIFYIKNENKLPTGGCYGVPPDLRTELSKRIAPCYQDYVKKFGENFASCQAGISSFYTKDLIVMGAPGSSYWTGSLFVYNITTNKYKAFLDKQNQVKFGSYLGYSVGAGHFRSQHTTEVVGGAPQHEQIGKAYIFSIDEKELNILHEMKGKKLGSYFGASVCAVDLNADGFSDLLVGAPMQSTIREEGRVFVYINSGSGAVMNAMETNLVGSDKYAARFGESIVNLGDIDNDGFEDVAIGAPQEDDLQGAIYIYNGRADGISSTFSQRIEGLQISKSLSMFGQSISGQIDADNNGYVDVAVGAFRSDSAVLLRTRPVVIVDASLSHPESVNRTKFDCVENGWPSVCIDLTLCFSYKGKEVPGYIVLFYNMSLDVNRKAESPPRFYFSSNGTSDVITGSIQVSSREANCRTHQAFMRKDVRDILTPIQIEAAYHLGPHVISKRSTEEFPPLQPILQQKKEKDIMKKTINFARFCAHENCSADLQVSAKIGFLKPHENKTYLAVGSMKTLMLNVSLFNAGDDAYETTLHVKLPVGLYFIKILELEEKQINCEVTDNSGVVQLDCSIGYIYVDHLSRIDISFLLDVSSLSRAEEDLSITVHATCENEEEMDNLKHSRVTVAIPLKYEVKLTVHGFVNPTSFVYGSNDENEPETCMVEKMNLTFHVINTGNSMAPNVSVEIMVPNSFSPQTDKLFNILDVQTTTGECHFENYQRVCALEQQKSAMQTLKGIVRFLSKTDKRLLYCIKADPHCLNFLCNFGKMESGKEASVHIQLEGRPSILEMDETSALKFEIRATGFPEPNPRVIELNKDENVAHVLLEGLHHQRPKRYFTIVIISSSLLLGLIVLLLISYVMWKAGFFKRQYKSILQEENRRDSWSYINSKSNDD
CIT2 TOR yeast = modulators of CIT2-GFP expression in yeast, primary screen, S. cerevisiae, GFP fusion, multiplex flow cytometry, MLPCN library. S. cerevisiae CIT2-GFP strain, 3 h; 100 means same as DMSO wells. GFP response vs DMSO, % at 10 µM. 0.065% of 320,000 active;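 active means GFP response relative to DMSO above a set limit, near the screen mean plus 3 SD, cut at about 150% in these data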;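 further: ratio of well median GFP fluorescence to mean of DMSO wells on the plate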
VLA-4 mod pick = retest of VLA-4 allosteric modulators, confirmation, cell-based, cherry-picked plates, U937, HUTS-21 LIBS antibody. U937 cells, HUTS-21 LIBS mAb binding, flow cytometry; LDV ligand present at threefold Kd. 2% of 1,300 active. shares compounds with VLA-4 inh. inhibition, % at 6.7 µM; in the data active means inhibition above about 40%;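 further: 0% = ligand without compound and 100% = no ligand background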
Numbers without * were called inactive; · = not tested or not shown. An excerpt weighted towards active compounds, which were near 1.1% of everything screened.

SMILES | LAP4 TOR yeast | MEP2-GFP yeast | AGP1 TOR yeast | RPL19A TOR yeast | VLA-4 inh | CIT2 TOR yeast | VLA-4 mod pick
O=C(Nc1ccccc1Cl)c1sccc1-c1ccccc1 | 94 | 102 | 91 | 94 | 4 | 98 | ·
O=C(NC1CCCC1)c1cccc(NC(=O)c2ccco2)c1 | 97 | 104 | 98 | 96 | 50* | 96 | 12
COC(=O)C(Cc1cnc[nH]1)NC(=O)C1CCC(=O)N1 (configuration not stated) | 99 | 102 | 101 | 100 | 58* | 95 | 3
CCn1cc(C(=O)NCCC(=O)NCCCO)c(=O)c2cc3c(cc21)OCO3 | 88 | 108 | 103 | 104 | 7 | 108 | ·
CCCc1ccc(OCc2ccc(C(=O)NCc3cccnc3)o2)c(OC)c1 | 115 | 107 | 114 | 111 | 56* | 110 | 8
CCOC(=O)C1(Cc2ccccc2Cl)CCN(C(=O)CCn2ccnc2C)CC1 | 157* | 388* | 132 | 79 | 53* | 131 | -6
COc1cc(/C=C/C(=O)O)cc(OC)c1O | 100 | 101 | 83 | 101 | 60* | 81 | -9
COc1ccc(S(=O)(=O)CCC(=O)Nc2c(C)n(C)n(-c3ccccc3)c2=O)cc1 | 105 | 101 | 117 | 108 | 23 | 112 | -10
O=C(N/N=C/c1ccc(Cl)cc1)c1cc(-c2cccnc2)nc2ccccc12 | 91 | 105 | 107 | 100 | 50* | 94 | 18
O=C(Nc1ccc(F)cc1)Nc1cccnc1 | 95 | 106 | 103 | 106 | -6 | 96 | -3
CCc1ccc(N2C(=O)c3cc(N4CCOCC4)c([N+](=O)[O-])cc3C2=O)cc1 | · | · | · | · | 43 | · | -12
COCCNC(=O)/C(C#N)=C/c1ccc(C(=O)O)cc1 | 97 | 87 | 92 | 87 | 2 | 87 | 7
O=C(N/N=C/c1ccc(Cl)c([N+](=O)[O-])c1)c1cc(-c2ccccc2)nc2ccccc12 | 101 | 103 | 99 | 98 | 56* | 96 | 5
Cc1cccc(-c2noc(CN(C)C(=O)c3ccoc3C)n2)c1 | 103 | 108 | 102 | 106 | 1 | 103 | ·
Nc1cccc(S(=O)(=O)Nc2ccccc2)c1 | 107 | 93 | 99 | 95 | 20 | 92 | 5
O=C(Nc1ccccc1C(=O)O)c1cc(S(=O)(=O)N2CCCCC2)c(Cl)cc1Cl | 97 | 95 | 97 | 96 | 28 | 102 | ·
O=C(c1cc(-c2ccc(Cl)cc2)n(-c2ccc(Cl)cc2)n1)N1CCOCC1 | 103 | 102 | 93 | 96 | 92* | 97 | 5
O=C(O)c1nn2c(C(F)(F)F)cc(-c3cccs3)nc2c1Cl | 111 | 114 | 109 | 111 | 45 | 109 | 1
Cc1ccc(Cn2c(=N)c(C(=O)NCc3ccco3)cc3c(=O)n4ccccc4nc32)cc1 | 97 | 155 | 19 | 71 | 8 | 102 | ·
COC(=O)c1ccccc1NC(=O)c1cc(-c2cccs2)on1 | 107 | 98 | 97 | 97 | -3 | 98 | ·
CN(CC(=O)NCc1ccccc1F)S(=O)(=O)c1ccc(Cl)cc1 | 95 | 100 | 99 | 103 | 6 | 96 | 1
COc1ccc(Br)cc1CNC(=O)CCCc1cn(C)c2ccccc12 | 101 | 114 | 102 | 101 | 53* | 98 | -4
